Active and inactive are the calls of the source. No rule for the calls is given here.
Experiment: Clonogenic survival assay for Identifying a Potential Treatment of Ataxia-Telangiectasia:SAR for Probe
Details: ATM-null F2111 fibroblasts, NCS clonogenic survival, 14 d
From the text: NIH Chemical Genomics Center [NCGC] NIH Molecular Libraries Probe Centers Network [MLPCN] MLPCN Grant: MH089030-01 Assay Submitter (PI): Wei Zheng and Yosef Shiloh Ataxia-telangiectasia (A-T) is a devastating and progressive disease for which, there is no cure. Although A-T is a multisystem disease, it is stereotyped characterized by its neurological symptoms such as truncal ataxia, due to cerebellar cortical degeneration of the Purkinje and granule cells. Other symptoms of A-T are telangiectasias (dilated blood vessels), primary immunodeficiency, marked sensitivity to ionizing radiation (IR), chromosomal instability and predisposition to cancer. The underlying genetic cause of A-T is null mutations in the ATM (A-T mutated) gene. ATM is a nuclear serine/threonine kinase that functions as a master regulator of the cellular responses to double strand breaks (DSBs) in the DNA. Upon activation by DSBs, ATM phosphorylates a plethora of downstream targets, including KAP-1 on […]. KAP-1 phosphorylation occurs shortly in response to DSBs and mediates global chromatin relaxation, which facilitates DSB repair. To screen for small molecules that will compensate for the loss of ATM in cells derived from A-T patients, we monitored KAP-1 phosphorylation as a readout for ATM-like activity using an AlphaLISA assay. Active compounds should protect the A-T cells from the damage by NCS treatment and form normal colonies.
ATM null (F2111) cells are treated with various doses of the radiomimetic drug neocarzinostatin (NCS) and plated at densities of 200-5000 cells/[…]. 24 hr later the cells were either treated or not treated with Rottlerin, and 30 min later NCS was added for an additional 30 minutes. Then the medium was replaced with fresh medium and plates were incubated for 14 days until colonies could be visualized. After fourteen days, the cultures are fixed and stained and colonies scored manually. Colony survival in absence of NCS was normalized to 100% survival for each compound concentration.

CC(=O)c1c(O)c(C)c(O)c(Cc2c(O)c3c(c(C(=O)/C=C/c4ccccc4)c2O)OC(C)(C)C=C3)c1O
survival (at 30 µM, stronger effect = higher value): 43% (active) | survival (measured here: 10 ng/ml NCS, no compound): 35% | survival (measured here: 20 ng/ml NCS, at 30 µM, stronger effect = higher value): 33% | survival (measured here: 40 ng/ml NCS, at 30 µM, stronger effect = higher value): 15%

From PubChem BioAssay AID504376 (National Center for Advancing Translational Sciences (NCATS), 2011)
